Laboratory results: PubChem BioAssay (NCATS)
Values without a mark were called inactive. Records with an inconclusive call do not appear. Where a call stands in place of a potency, no number is given. Calls of active or inactive are those of the source. The call rests on the fitted dose curve; in most records, active means well fitted curve in the direction sought with a large enough effect; inconclusive means small, poorly fitted or top-dose-only effect, or another doubt; inactive means no such curve, though single readings can be large; an effect the other way counts as inactive or inconclusive.

Tests used:
[1] = target: Cytochrome P450 3A4 (Homo sapiens) (UniProt P08684); experiment: qHTS Assay for Inhibitors and Substrates of Cytochrome P450 3A4 (AID 884); further: potency means the concentration at half of the fitted maximal effect; nearly all actives have a fitted effect of over 50% in size
Sequence of Cytochrome P450 3A4 (Homo sapiens) (P08684 whole entry, looked up): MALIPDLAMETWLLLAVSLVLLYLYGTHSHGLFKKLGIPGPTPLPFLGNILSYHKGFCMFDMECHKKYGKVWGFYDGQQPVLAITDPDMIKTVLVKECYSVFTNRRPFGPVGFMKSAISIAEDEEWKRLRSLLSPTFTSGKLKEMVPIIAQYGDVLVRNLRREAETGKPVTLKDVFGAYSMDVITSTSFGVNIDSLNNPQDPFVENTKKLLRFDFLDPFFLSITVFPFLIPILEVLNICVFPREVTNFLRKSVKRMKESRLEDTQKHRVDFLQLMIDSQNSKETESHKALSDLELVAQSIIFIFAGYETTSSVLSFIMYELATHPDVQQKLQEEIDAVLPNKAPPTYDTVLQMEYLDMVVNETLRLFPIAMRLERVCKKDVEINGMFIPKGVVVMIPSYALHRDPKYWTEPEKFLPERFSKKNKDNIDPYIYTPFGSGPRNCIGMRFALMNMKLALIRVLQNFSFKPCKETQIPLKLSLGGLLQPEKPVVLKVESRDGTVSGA
Method in brief: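 Luminescent readout of luciferin produced by CYP3A4 (20 nM) dealkylation of Luciferin-PPXE, 25 uM (its KM). NADPH-driven reaction ran 60 min at RT after 10 min compound preincubation; data scaled to 57 uM ketoconazole as 100% inhibition.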

[2] = target: Cytochrome P450 3A4 (Homo sapiens) (UniProt P08684); experiment: qHTS Assay for Activators of Cytochrome P450 3A4 (AID 885); further: nearly all actives have a fitted effect of over 65% in size
Method in brief: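 CYP3A4 activity: Luciferin-PPXE O-dealkylation, 25uM substrate, 200mM KPO4, RT throughout. Read-out is luciferase luminescence; higher values reflect activation.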

[3] = target: Ubiquitin carboxyl-terminal hydrolase 1 (Homo sapiens) (UniProt O94782); experiment: Inhibitors of USP1/UAF1: Pilot qHTS (AID 504865);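 further: rhodamine fluorescence freed from ubiquitin-rhodamine substrate followed over time; top concentration of the series differs between compounds; nearly all actives have a fitted effect of over 35% in size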
Sequence of Ubiquitin carboxyl-terminal hydrolase 1 (Homo sapiens) (O94782 whole entry, looked up): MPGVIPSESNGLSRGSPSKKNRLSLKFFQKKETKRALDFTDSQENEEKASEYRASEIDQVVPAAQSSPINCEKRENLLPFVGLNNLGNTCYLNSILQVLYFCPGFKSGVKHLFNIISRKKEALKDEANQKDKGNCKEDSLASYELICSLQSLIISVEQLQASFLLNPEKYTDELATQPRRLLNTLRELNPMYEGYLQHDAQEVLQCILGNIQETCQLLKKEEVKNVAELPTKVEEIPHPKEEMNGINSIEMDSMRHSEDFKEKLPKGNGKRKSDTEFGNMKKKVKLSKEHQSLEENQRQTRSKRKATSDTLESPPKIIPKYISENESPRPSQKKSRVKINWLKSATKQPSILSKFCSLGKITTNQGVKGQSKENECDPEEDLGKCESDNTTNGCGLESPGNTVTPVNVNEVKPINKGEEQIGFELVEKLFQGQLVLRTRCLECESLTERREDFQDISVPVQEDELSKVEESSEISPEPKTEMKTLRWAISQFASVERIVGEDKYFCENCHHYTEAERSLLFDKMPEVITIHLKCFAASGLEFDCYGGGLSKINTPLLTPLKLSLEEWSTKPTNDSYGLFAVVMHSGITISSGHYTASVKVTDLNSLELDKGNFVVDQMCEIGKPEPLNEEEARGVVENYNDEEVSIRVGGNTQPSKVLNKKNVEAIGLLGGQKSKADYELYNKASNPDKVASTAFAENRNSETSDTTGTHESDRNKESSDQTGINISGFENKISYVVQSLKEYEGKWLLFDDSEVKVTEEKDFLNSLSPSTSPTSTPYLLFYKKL
Method in brief: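 USP1/UAF1 complex at 1 nM preincubated 15 min at room temperature with compound, then Ub-Rho substrate added at 150 nM final. Fluorescence (480/540 nm) read kinetically in 50 mM HEPES pH 7.8, 0.5 mM EDTA, 1 mM TCEP, 0.1 mg/ml BSA, 0.01% Tween-20.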

[4] = target: DNA dC->dU-editing enzyme APOBEC-3G (Homo sapiens) (UniProt Q9HC16); experiment: qHTS for inhibitors of Vif-A3G interactions: Validation (AID 588379)
Sequence of DNA dC->dU-editing enzyme APOBEC-3G (Homo sapiens) (Q9HC16 whole entry, looked up): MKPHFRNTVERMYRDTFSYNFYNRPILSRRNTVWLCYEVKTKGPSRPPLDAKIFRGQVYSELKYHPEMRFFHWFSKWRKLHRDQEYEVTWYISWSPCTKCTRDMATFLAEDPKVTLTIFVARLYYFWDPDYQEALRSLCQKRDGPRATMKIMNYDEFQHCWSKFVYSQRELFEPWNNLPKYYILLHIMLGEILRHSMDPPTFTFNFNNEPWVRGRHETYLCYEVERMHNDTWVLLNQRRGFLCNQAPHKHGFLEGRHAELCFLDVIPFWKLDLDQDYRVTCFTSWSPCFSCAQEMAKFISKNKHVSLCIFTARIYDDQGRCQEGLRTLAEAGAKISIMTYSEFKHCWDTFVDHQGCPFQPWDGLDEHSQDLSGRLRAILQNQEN
Method in brief: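 Yellow fluorescence (Ex 488, Em 500-530) of Vif-coexpressing HeLa A3G-eYFP cells, scanned by Acumen cytometer, reports blocked A3G degradation. Cells plated at 700/well overnight at 37 deg C before compound addition, then a further overnight compound incubation at 37 deg C.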

[5] = target: Tumor susceptibility gene 101 protein (Homo sapiens) (UniProt Q99816); experiment: qHTS Assay for Iinhibitors of HIV-1 Budding by Blocking the Interaction of PTAP/TSG101: Hit Validation (AID 651600); further: nearly all actives have a fitted effect of over 70% in size
Sequence of Tumor susceptibility gene 101 protein (Homo sapiens) (Q99816 whole entry, looked up, the tested form may be a part): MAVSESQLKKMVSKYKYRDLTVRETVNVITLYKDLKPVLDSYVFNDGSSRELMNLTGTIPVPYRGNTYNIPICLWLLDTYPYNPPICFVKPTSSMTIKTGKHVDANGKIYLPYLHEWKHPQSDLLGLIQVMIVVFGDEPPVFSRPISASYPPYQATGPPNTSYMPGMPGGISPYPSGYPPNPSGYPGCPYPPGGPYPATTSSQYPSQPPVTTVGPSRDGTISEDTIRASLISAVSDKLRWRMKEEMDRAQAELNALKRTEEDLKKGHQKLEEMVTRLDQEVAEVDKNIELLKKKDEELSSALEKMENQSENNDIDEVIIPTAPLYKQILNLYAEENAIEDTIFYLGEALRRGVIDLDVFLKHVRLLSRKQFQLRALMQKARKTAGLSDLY
Method in brief: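 Fluorescence polarization binding assay: Tsg101 binding domain (10 uM) mixed with compounds and FITC-labeled PTAP peptide (50 nM) in HEPES pH 7.5, 0.15 M NaCl, 0.01% Tween 20, EDTA, TCEP; 20 min at r.t.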

Compound	Potency [1]	outcome [2]	Potency [3]	outcome [4]	Potency [5]
COc1ccc(/C=C/C(=O)c2cccs2)c(OC)c1	6.31 µM (active)	inactive	inactive	inactive	–
CN1/C(=C\C=C2/C(=O)Oc3ccccc3C2=O)C(C)(C)c2ccccc21	–	–	–	–	inactive
